This note sets out measurements from PMC5540273 (PLoS ONE, 2017).

Among the test systems are LYN; MAK; MAP3K15; MAP3K1; MAP3K2; MAP3K3; MAP3K4; MAP4K2; MAP4K3; MAP4K4; MAP4K5; MAPKAPK2; MAPKAPK5; MARK1; MARK2; MARK3; MARK4; MAST1.
What all share (settings): n = 1
A further assay deals with T1, LZK.
T1 construct: gene MAP3K13

The subject of another assay is T2, MEK1.
T2 construct: gene MAP2K1

[1] abbreviates: concentration: 1 μM, replicates: in singlicate.

Molecules are shown by their SMILES. Where two headings read alike, the source gives them in different places.
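Also: KINOMEscan kinase panel screen.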

Take `COc1ccc(Nc2nccc(NCCNC(=O)Nc3ccccc3F)n2)cc1` [GSK1379901]: the “%Inh” value stood at 0% in the assay on LYN (setting [1]); 7% in the assay with LZK (setting [1]); 19% with MAK (setting [1]); 0% in the assay on MAP3K15 (setting [1]); 1% with MAP3K1 (setting [1]); 5% in the assay with MAP3K2 (setting [1]). For the same compound, the “%Inh” value with MAP3K3 (setting [1]) is recorded as 0%; in the assay with MAP3K4 (setting [1]) it was 52%; in the assay on MAP4K2 (setting [1]), 0%; in the assay on MAP4K3 (setting [1]) it was 0%; in the assay with MAP4K4 (setting [1]), 0%; in the assay on MAP4K5 (setting [1]), 0%. Moreover, the “%Inh” value is given as 25% in the assay on MAPKAPK2 (setting [1]); 0% in the assay with MAPKAPK5 (setting [1]); 0% in the assay with MARK1 (setting [1]); 0% in the assay with MARK2 (setting [1]); 0% with MARK3 (setting [1]); 11% in the assay on MARK4 (setting [1]). Further, the “%Inh” value in the assay with MAST1 (setting [1]) and with MEK1 (setting [1]) was 0% each time.
`COc1ccc(CNC(=O)NC2CCN(c3ccnc(Nc4cc(OC)c(OC)c(OC)c4)n3)C2)cc1` (stereo not shown) [GSK1379748]: the “%Inh” value in the assay on LYN (setting [1]) turned out to be 0%; in the assay on LZK (setting [1]) it was 43%; in the assay with MAK (setting [1]), 17%; in the assay with MAP3K15 (setting [1]), 0%; with MAP3K1 (setting [1]), 0%; with MAP3K2 (setting [1]) it was 0%. Besides, the “%Inh” value in the assay with MAP3K3 (setting [1]) came out at 0%; in the assay with MAP3K4 (setting [1]), 2%; in the assay on MAP4K2 (setting [1]), 5%; in the assay on MAP4K3 (setting [1]), 0%; with MAP4K4 (setting [1]), 0%; in the assay on MAP4K5 (setting [1]) it was 0%. In addition, the “%Inh” value in the assay with MAPKAPK2 (setting [1]), in the assay on MAPKAPK5 (setting [1]), in the assay with MARK1 (setting [1]), with MARK2 (setting [1]), in the assay on MARK3 (setting [1]) and in the assay with MARK4 (setting [1]) was 0% in each case. For the same compound, the figures for the “%Inh” value with MAST1 (setting [1]) and with MEK1 (setting [1]) were 13% and 0%, respectively.
Regarding `COc1cc(Nc2nccc(N3CCC(NC(=O)Nc4cc(C)ccc4C)C3)n2)cc(OC)c1OC` (stereo not shown) [GSK1379762], the “%Inh” value was found to be 6% with LYN (setting [1]); 0% with LZK (setting [1]); 54% in the assay on MAK (setting [1]); 17% with MAP3K15 (setting [1]); 16% in the assay with MAP3K1 (setting [1]); 0% with MAP3K2 (setting [1]). The “%Inh” value turned out to be 0% in the assay with MAP3K3 (setting [1]); 12% in the assay on MAP3K4 (setting [1]); 0% in the assay with MAP4K2 (setting [1]); 0% with MAP4K3 (setting [1]); 0% with MAP4K4 (setting [1]); 0% with MAP4K5 (setting [1]). Also, the “%Inh” value worked out at 10% in the assay with MAPKAPK2 (setting [1]); 0% in the assay with MAPKAPK5 (setting [1]); 0% in the assay with MARK1 (setting [1]); 0% with MARK2 (setting [1]); 8% in the assay on MARK3 (setting [1]); 9% in the assay on MARK4 (setting [1]). Moreover, the figures for the “%Inh” value in the assay on MAST1 (setting [1]) and in the assay on MEK1 (setting [1]) were 2% and 0%, respectively.
For the compound `CN1C(=O)C(Nc2ccc(Cl)c(C(=O)O)c2)=C(c2ccc(Cl)cc2)C1=O` [SB-404290], the “%Inh” value is recorded as 0% in the assay on LYN (setting [1]); 0% in the assay on LZK (setting [1]); 0% in the assay on MAK (setting [1]); 45% in the assay with MAP3K15 (setting [1]); 16% with MAP3K1 (setting [1]); 21% in the assay on MAP3K2 (setting [1]). Besides, the “%Inh” value came to 12% in the assay on MAP3K3 (setting [1]); 9% in the assay with MAP3K4 (setting [1]); 21% in the assay on MAP4K2 (setting [1]); 0% in the assay with MAP4K3 (setting [1]); 0% in the assay on MAP4K4 (setting [1]); 0% with MAP4K5 (setting [1]). In addition, the “%Inh” value in the assay with MAPKAPK2 (setting [1]) is 23%; with MAPKAPK5 (setting [1]), 12%; with MARK1 (setting [1]) it was 0%; in the assay with MARK2 (setting [1]), 27%; with MARK3 (setting [1]), 0%; with MARK4 (setting [1]) it was 13%. For the same compound, the “%Inh” value was determined as 42% in the assay on MAST1 (setting [1]) and 0% in the assay with MEK1 (setting [1]).
`Cc1csc(-c2nc(Nc3ccncc3)c3ccccc3n2)n1` [GW869640]: the “%Inh” value with LYN (setting [1]) turned out to be 0%; with LZK (setting [1]), 20%; in the assay with MAK (setting [1]) it was 2%; in the assay on MAP3K15 (setting [1]) it was 35%; with MAP3K1 (setting [1]), 35%; in the assay with MAP3K2 (setting [1]) it was 38%. Besides, the “%Inh” value in the assay on MAP3K3 (setting [1]) stood at 1%; in the assay on MAP3K4 (setting [1]), 2%; in the assay on MAP4K2 (setting [1]), 34%; in the assay with MAP4K3 (setting [1]), 0%; in the assay on MAP4K4 (setting [1]) it was 14%; in the assay with MAP4K5 (setting [1]), 0%. Also, the “%Inh” value in the assay with MAPKAPK2 (setting [1]) is listed as 0%; in the assay with MAPKAPK5 (setting [1]), 3%; with MARK1 (setting [1]) it was 25%; with MARK2 (setting [1]) it was 13%; in the assay on MARK3 (setting [1]), 0%; with MARK4 (setting [1]), 38%. Moreover, the “%Inh” value with MAST1 (setting [1]) amounted to 60%; in the assay with MEK1 (setting [1]), 13%.
With `O=C(O)COc1ncnc2cc(-c3ccc4[nH]ncc4c3)sc12`, the “%Inh” value is listed as 0% with LYN (setting [1]); 39% in the assay with LZK (setting [1]); 2% in the assay on MAK (setting [1]); 53% with MAP3K15 (setting [1]); 22% in the assay with MAP3K1 (setting [1]); 13% with MAP3K2 (setting [1]). Further, the “%Inh” value in the assay on MAP3K3 (setting [1]) turned out to be 9%; with MAP3K4 (setting [1]) it was 4%; in the assay on MAP4K2 (setting [1]) it was 1%; in the assay on MAP4K3 (setting [1]), 0%; in the assay on MAP4K4 (setting [1]), 0%; with MAP4K5 (setting [1]), 6%. Further, the “%Inh” value with MAPKAPK2 (setting [1]) amounted to 0%; in the assay with MAPKAPK5 (setting [1]), 9%; in the assay on MARK1 (setting [1]), 8%; in the assay with MARK2 (setting [1]), 20%; in the assay on MARK3 (setting [1]), 0%; in the assay on MARK4 (setting [1]) it was 14%. The “%Inh” value came to 0% with MAST1 (setting [1]) and 5% with MEK1 (setting [1]).
As to `Nc1nc(-c2nccs2)c(-c2ccnc3ccccc23)s1` [GW693542], the “%Inh” value in the assay on LYN (setting [1]) is on record as 3%; in the assay on LZK (setting [1]), 3%; with MAK (setting [1]), 46%; in the assay on MAP3K15 (setting [1]), 0%; in the assay on MAP3K1 (setting [1]), 13%; in the assay with MAP3K2 (setting [1]) it was 0%. Also, the “%Inh” value came out at 0% in the assay on MAP3K3 (setting [1]); 27% in the assay on MAP3K4 (setting [1]); 0% with MAP4K2 (setting [1]); 0% with MAP4K3 (setting [1]); 4% in the assay with MAP4K4 (setting [1]); 0% in the assay with MAP4K5 (setting [1]). The “%Inh” value in the assay on MAPKAPK2 (setting [1]) stood at 28%; in the assay on MAPKAPK5 (setting [1]), 0%; with MARK1 (setting [1]), 0%; with MARK2 (setting [1]) it was 0%; with MARK3 (setting [1]) it was 0%; in the assay on MARK4 (setting [1]) it was 1%. The “%Inh” value in the assay on MAST1 (setting [1]) and in the assay on MEK1 (setting [1]) was 0% each time.
Take `Cc1ccc(NC(=O)Nc2cccc(C(F)(F)F)c2)cc1` [GSK955403]: the “%Inh” value in the assay with LYN (1 µM), in the assay with LZK (1 µM), with MAK (1 µM), in the assay on MAP3K15 (1 µM), in the assay with MAP3K1 (1 µM) and with MAP3K2 (1 µM) was 0% each time. Moreover, the “%Inh” value was determined as 3% in the assay with MAP3K3 (1 µM); 35% with MAP3K4 (1 µM); 0% in the assay with MAP4K2 (1 µM); 0% with MAP4K3 (1 µM); 0% with MAP4K4 (1 µM); 0% with MAP4K5 (1 µM). Also, the “%Inh” value with MAPKAPK2 (1 µM) was determined as 0%; with MAPKAPK5 (1 µM), 0%; in the assay on MARK1 (1 µM), 0%; with MARK2 (1 µM) it was 0%; in the assay with MARK3 (1 µM) it was 0%; in the assay on MARK4 (1 µM) it was 4%. In addition, the “%Inh” value in the assay with MAST1 (1 µM) is recorded as 21%; in the assay on MEK1 (1 µM) it was 5%.
On to `COc1cccc(NC(=O)NC2CCN(c3ccnc(Nc4ccc(F)cc4)n3)C2)c1` (stereo not shown) [GSK1379721], for which the “%Inh” value with LYN (setting [1]) is 0%; with LZK (setting [1]) it was 17%; in the assay with MAK (setting [1]), 32%; with MAP3K15 (setting [1]), 0%; in the assay with MAP3K1 (setting [1]) it was 5%; in the assay on MAP3K2 (setting [1]), 0%. Further, the “%Inh” value in the assay on MAP3K3 (setting [1]) is given as 0%; with MAP3K4 (setting [1]), 13%; with MAP4K2 (setting [1]) it was 2%; with MAP4K3 (setting [1]), 0%; in the assay with MAP4K4 (setting [1]), 83%; in the assay with MAP4K5 (setting [1]), 96.7%. In addition, the “%Inh” value in the assay on MAPKAPK2 (setting [1]) stood at 0%; in the assay with MAPKAPK5 (setting [1]), 0%; with MARK1 (setting [1]), 0%; in the assay on MARK2 (setting [1]), 0%; in the assay on MARK3 (setting [1]) it was 9%; in the assay with MARK4 (setting [1]), 0%. Also, the “%Inh” value was determined as 17% with MAST1 (setting [1]) and 31% in the assay with MEK1 (setting [1]).
Take `Cc1nnc(-c2ccc3occ(-c4ccc(S(C)=O)cc4)c3c2)[nH]1` (stereo not shown): the “%Inh” value in the assay with LYN (setting [1]) was determined as 18%; with LZK (setting [1]), 0%; in the assay on MAK (setting [1]) it was 0%; in the assay with MAP3K15 (setting [1]) it was 10%; in the assay with MAP3K1 (setting [1]), 24%; in the assay with MAP3K2 (setting [1]), 1%. The “%Inh” value is 0% with MAP3K3 (setting [1]); 2% in the assay on MAP3K4 (setting [1]); 0% with MAP4K2 (setting [1]); 11% in the assay on MAP4K3 (setting [1]); 0% in the assay on MAP4K4 (setting [1]); 0% in the assay on MAP4K5 (setting [1]). The “%Inh” value in the assay with MAPKAPK2 (setting [1]) is given as 0%; with MAPKAPK5 (setting [1]), 20%; with MARK1 (setting [1]) it was 21%; with MARK2 (setting [1]) it was 22%; in the assay on MARK3 (setting [1]), 0%; with MARK4 (setting [1]), 19%. Further, the “%Inh” value in the assay with MAST1 (setting [1]) is on record as 7%; in the assay with MEK1 (setting [1]), 8%.
`COc1ccccc1-c1ccc2c(NC(=O)C3CC3)n[nH]c2n1` [SB-711239]: the “%Inh” value with LYN (setting [1]) worked out at 18%; in the assay on LZK (setting [1]), 24%; in the assay with MAK (setting [1]) it was 23%; with MAP3K15 (setting [1]), 0%; with MAP3K1 (setting [1]) it was 0%; with MAP3K2 (setting [1]), 0%. The “%Inh” value with MAP3K3 (setting [1]) is given as 0%; in the assay on MAP3K4 (setting [1]) it was 32%; with MAP4K2 (setting [1]) it was 0%; in the assay on MAP4K3 (setting [1]) it was 0%; in the assay with MAP4K4 (setting [1]) it was 25%; in the assay on MAP4K5 (setting [1]), 26%. Also, the “%Inh” value with MAPKAPK2 (setting [1]) is 27%; in the assay on MAPKAPK5 (setting [1]), 2%; in the assay with MARK1 (setting [1]), 0%; with MARK2 (setting [1]), 0%; with MARK3 (setting [1]), 0%; in the assay with MARK4 (setting [1]), 0%. In addition, the “%Inh” value amounted to 26% in the assay with MAST1 (setting [1]) and 0% with MEK1 (setting [1]).
